Results on 95 compounds are retold here after PubChem BioAssay AID463173 (ICCB-Longwood Screening Facility, Harvard Medical School, 2010).

The structures appear in SMILES notation. In all, about 52,000 compounds went through this assay and about 4,300 (8.3%) were called active. The entries come from a sample that favours actives as a whole. Values without a mark were called inactive. Cut-off read from the data, not from the text of the source: active = survival mostly below about 52% (no sharp cut-off); inactive = mostly above about 56%.

For the assay, the system named is DeltatarO mutant. Nature of the assay: growth inhibition of S. aureus wild type versus tarO mutant, primary screen, teichoic acid synthesis inhibitors, RN4220, OD600 (AID 463173). Particulars: OD600, 18 h, active compounds read low, screened at 18.75 µg/mL (by protocol).
Consider `COc1ccccc1CNS(=O)(=O)c1ccc2c(c1)CC(C)N2C(C)=O` (stereo not given), for which the survival is 71%.
As to `CC(=O)N1CCCc2cc(S(=O)(=O)N(CCN(C)C)Cc3ccccc3)ccc21`, the survival is 102%.
Turning to `COC(=O)c1cnc(N2CCN(c3ccccc3F)CC2)c2ccccc12`, the survival is 86%.
With `COc1ccc(CNC(=O)CCc2c(C)nc3c(c2C)c(=O)n(C)c(=O)n3C)cc1`, the survival was 115%.
For `CCOc1ccccc1Nc1sc(C(=O)c2ccc(Cl)cc2)c(N)c1S(=O)(=O)c1ccccc1`, the survival is 25% (active).
The result for `Cc1cc(NC(=O)C2CCN(S(=O)(=O)c3ccc(Br)s3)CC2)ccc1Br` reads 79%; that for `O=C(c1ccc(Cl)cc1)C1CCN(C(=O)N2CCOCC2)CC1`, 66%.
For `COC(=O)c1cccc(NC(=O)C2CCN(S(=O)(=O)Cc3ccccc3)CC2)c1C`, the survival was 77%.
Next, `COc1ccc(NC(=O)c2oc3ccccc3c2NC(=O)c2cc3ccccc3o2)c(OC)c1`: 72%.
`CC(=O)Nc1nonc1-c1nnc(SCc2ccc(Cl)cc2)n1C`: the survival is 42% (active).
Regarding `O=C(Nc1cccc(C(F)(F)F)c1)C1CCN(S(=O)(=O)c2cccc3nsnc23)CC1`, the survival was 81%.
As to `CCCNS(=O)(=O)c1cc(-c2nnc3c4ccccc4c(C)nn23)ccc1OC`, the survival was 100%.
`CCc1ccc(OCC(=O)Nc2ccc3oc(-c4ccc(OC)cc4)nc3c2)cc1`: the survival is 62%.
For `Fc1ccc(-c2cc(C(F)(F)F)nc(NCc3ccccc3)n2)cc1`, the survival is 85%.
Turning to `COc1cccc(NC(=O)Cn2c(=O)n(-c3ccc(C)cc3)c(=O)c3ccc(C(=O)NCc4ccco4)cc32)c1`, the survival was 80%.
For the compound `CCn1c(SCc2ccccc2F)nc(=O)c2c(C(=O)OC)cc(C3CC3)nc21`, the survival is 52% (active).
Next, `CCOc1ccc(OCC)c(NC(=O)CN(C)S(=O)(=O)c2ccc3[nH]c(=O)oc3c2)c1`: 85%.
With `Cc1ccc(-n2c(CCC(=O)O)ccc2-c2cccs2)cc1C`, the survival was 46%.
For the compound `COC(=O)c1ccccc1NC(=O)c1oc2ccc3c(c2c1C)C(=O)CC(C)(C)O3`, the survival was 80%.
Regarding `Cc1cccc(OCC(=O)Nc2ccc(Cl)c(-c3nc4ncccc4o3)c2)c1C`, the survival was 62%.
For `COc1cccc(CNC(=O)c2[nH]c3cc(C)ccc3c2Sc2ccccc2)c1`, the survival is 83%.
With `CN1CCN(C(=O)/C(=C/c2cccs2)NC(=O)c2cccs2)CC1`, the survival was 74%.
The result for `Cc1c(NC(=O)c2sc3ccccc3c2Cl)cccc1-c1nc2ccccc2o1` reads 53%; that for `CC(=O)OC1=CN(Cc2ccccc2)S(=O)(=O)c2ccccc21`, 71%.
Regarding `c1ccc(Nc2c(-c3c[nH]c4ccccc34)nc3ccccn23)cc1`, the survival was 54% (active).
Turning to `COc1ccccc1N1CCN(C(=O)c2oc3ccccc3c2NC(=O)C(C)Oc2ccccc2)CC1` (stereo not given), the survival was 69%.
For `CCOc1ccccc1NC(=O)CSc1c2c(nc3ccc(Cl)cc13)CCCC2`, the survival is 45% (active).
In the case of `CCn1c(=O)cc(SCC(=O)NCCc2cc(OC)ccc2OC)c2ccccc21`, the survival is 61%.
Next, `Cc1cccc(NC(=O)CSc2nc(-c3ccccc3Cl)nc3c2Cc2c(CO)cnc(C)c2O3)c1C`: 117%; `COc1ccc(Cn2c(SCc3ccc(C(=O)NCc4ccc(C)cc4)cc3)nc3cccnc32)cc1`: 58%.
As to `Cc1cc(Nc2ccc(F)cc2)n2c(nc3ccccc32)c1C#N`, the survival was 89%.
On to `CC1CCc2c(sc3nnn(Cc4ccccc4)c(=O)c23)C1` (stereo not given), for which the survival was 3% (active).
Consider `CCOc1ccc(NC(=O)c2cc(S(=O)(=O)N3CCCCCC3)cn2C)cc1`, for which the survival is 120%.
On to `Cc1cccc(OCCSc2nc3ccccc3n2CC(=O)N2CCCCC2)c1C`, for which the survival is 28% (active).
On to `COc1cc(S(=O)(=O)n2ccnc2C(C)C)ccc1Br`, for which the survival was 55%.
Next, `Cc1cccc(-n2c3nc(=O)n(C)c(=O)c-3cc3ccc(Cl)cc32)c1C`: 81%; `COc1ccc(Cn2c(SC)nc3ccccc32)cc1`: 97%.
Take `CC1=C(C(N)=O)C(c2cccc(Br)c2)n2nc(SCc3ccccc3)nc2N1` (stereo not given): the survival was 76%.
With `Cc1ccc2nc(Nc3ccc(Br)cc3)nc(-c3ccccc3)c2c1`, the survival is 35% (active).
Take `COc1ccc(NC(=O)C2CCN(C3=NS(=O)(=O)C(c4ccc(C)c(C)c4)=C3C)CC2)c(OC)c1`: the survival is 91%.
With `CCc1ccccc1N(C)C(=O)c1cc2c(s1)-c1c(C)cccc1OC2`, the survival is 60%.
The result for `Cc1ccc(OCC(=O)NCC2(N(C)C)CCCCC2)cc1C` reads 83%.
In the case of `CCCNC(=O)CSc1nc(-c2ccccc2)cc(C(F)(F)F)n1`, the survival was 77%.
With `CCOC(=O)C1CCN(C(=O)Cn2ncc3c([nH]c4ccc(C)cc43)c2=O)CC1`, the survival is 72%.
Consider `O=C(Nc1ccccc1C(=O)OCc1cc(=O)n2c3c(sc2n1)CCCC3)c1ccc(Cl)cc1`, for which the survival was 0% (active).
Take `COc1ccc(N2CCN(C(=O)c3cccc4ccccc34)CC2)cc1`: the survival is 66%.
For `FC(F)(F)c1nnc2c3ccccc3nc(-c3ccccc3)n12`, the survival was 29% (active).
For `CCCCCc1ccc(-c2ccc(Br)cc2)nc1`, the survival was -4% (active).
Next, `COc1ccccc1N1CCN(c2cc(C)nc3nc(-c4ccc(C)cc4)nn23)CC1`: 40% (active).
On to `COc1ccc(-n2nc(C(=O)Nc3ccccn3)c3c4ccccc4n(C)c3c2=O)cc1`, for which the survival is 72%.
Next, `Cc1ccccc1OCC(=O)Nc1nnc(SCc2cc(=O)n3cc(Cl)ccc3n2)s1`: 84%.
Regarding `CCN(CC)C(=O)Cn1c(=O)n(Cc2ccc(C(=O)NCc3ccccc3Cl)cc2)c(=O)c2ccccc21`, the survival is 115%.
As to `COc1ccc(-n2c(SCC(=O)N3CCc4ccccc43)nc3c([nH]c4ccccc43)c2=O)cc1`, the survival was 92%.
Regarding `Cc1cc(C)cc(NC(=O)c2cnn(-c3ccc(C)c(C)c3)c2C2CCNCC2)c1`, the survival is 78%.
Consider `CN=CC1=C(O)C(C(=O)OC)C(C)(C)CC1=O` (stereo not given), for which the survival was 74%.
Consider `Cc1cccc(N2CCN(C(=O)c3cn(C4CCCCC4)c(=O)c4c3c3ccccc3n4C)CC2)c1C`, for which the survival is 115%.
As for `Cn1c(SCc2ccccc2F)nc2c([nH]c3ccccc32)c1=O`, the survival is 97%.
Consider `Cc1cccc(C)c1NC(=O)C(C)Sc1n[nH]c(-c2ccncc2)n1` (stereo not given), for which the survival was 76%.
Consider `COc1ccccc1CNC(=O)c1ccc2c(c1)N(Cc1c(F)cccc1Cl)C(=O)CS2`, for which the survival is 43% (active).
For `Cc1ccc(NC(=O)c2sc3ncnc(N(C)C4CCCCC4)c3c2C)cc1`, the survival is 144%.
In the case of `COC(=O)c1ccc2c(c1)N(CC(=O)Nc1ccc(C)cc1Cl)C(=O)c1ccccc1S2`, the survival was 76%.
The result for `Cc1nc2cc(C(=O)NCCC3=CCCCC3)ccc2n1-c1ccc(Br)cc1` reads 60%.
Regarding `Clc1ccccc1CNc1ncnc2c1nc1n2CCCC1`, the survival was 97%.
Next, `Cc1ccc(NC(=O)CCCn2c3ccccc3c(=O)c3cc(C)ccc32)c(Br)c1`: 38% (active); `COc1ccc(C(=O)Nc2nnc(S(=O)(=O)N(C)c3ccc(C)cc3)s2)cc1`: 79%; `COc1ccc(CNC(=O)C(=O)NCC(c2ccco2)S(=O)(=O)c2cccs2)cc1` (stereo not given): 60%.
Next, `COC(=O)c1cnn(-c2ccc(C(=O)Nc3ccc(OC(F)(F)F)cc3)cc2)c1N`: 25% (active); `Cc1ccc(CNC(=O)C(C(C)C)N2Cc3ccccc3C2=O)cc1` (stereo not given): 73%.
As for `COc1cc(OC)c(NC(=O)C(C)n2c(=O)cc(-c3ccccc3)c3c(C)nn(C)c32)cc1Cl` (stereo not given), the survival was 83%.
The result for `O=C(Nc1cccc2cccnc12)c1ccc(-c2cccc(Cl)c2)o1` reads 3% (active); that for `COc1ccc(CCNC(=O)CCCCn2c(=O)c3ccccc3n(Cc3cc(C)ccc3C)c2=O)cc1OC`, 108%.
On to `COc1ccccc1-c1nnc(C2CCN(C(=O)c3ccc(C)cc3)CC2)o1`, for which the survival is 91%.
Next, `CCOC(=O)c1cnc2c(ccc3ccccc32)c1Nc1cccc(OC)c1`: 29% (active); `CCOC(=O)CCCN1C(=O)CCn2nc(-c3cn(C)c4ccccc34)cc21`: 69%; `COc1cc(OC)cc(C(=O)Nc2c(C(=O)Nc3ccc(F)cc3)oc3ccccc23)c1`: 62%.
Take `COCCNC(=O)CCCn1c(SCc2ccccc2Cl)nc2c(sc3ccccc32)c1=O`: the survival was 129%.
Take `Cc1ccc(Cn2c(C(=O)O)c(CNCc3ccc(C)o3)c3ccc(C)cc32)cc1`: the survival was 52%.
Next, `Cc1ccc(Nc2c(-c3ccc(N4CCOCC4)cc3)nc3ncccn23)cc1`: 139%; `COc1ccc(CCNC(=O)CSc2nc(-c3ccc(F)cc3)cc(C(F)(F)F)n2)cc1OC`: 77%; `CC(=O)N1CCOc2cc(S(=O)(=O)NCc3ccccc3Cl)c(C)cc21`: 85%.
Turning to `CCN(CC)C(=O)N1CCN(C(=O)N(CC)CC)CC1`, the survival was 79%.
As for `O=C(CCn1c(=O)c2cccn2c2cccnc21)N1CCN(c2cccc(Cl)c2)CC1`, the survival was 46% (active).
Next, `CCc1cccc(NC(=O)CSc2ncc3c(n2)-c2ccc(Cl)cc2N(Cc2ccccc2)S3(=O)=O)c1`: 92%; `COc1cccc(-n2c(=O)c3c(C)c(C)sc3n(CC(=O)NCc3ccccc3)c2=O)c1`: 102%; `COc1ccc(NCc2cccn2-c2nnc(N3CCC(C)CC3)s2)c(OC)c1`: 73%.
For the compound `CCc1ccccc1NC(=O)Cn1nnc(C(=O)NCc2cccc(OC)c2)c1N`, the survival was 70%.
The result for `O=C(Nc1ccc(Br)cc1)c1cc(-c2cccs2)nc2ccccc12` reads 83%; that for `Cc1cccn2c(=O)cc(COc3ccc(NC(=O)c4cccc(F)c4)cc3)nc12`, 17% (active); that for `O=C(O)CCC(=O)NCc1ccccn1`, 82%.
As for `O=C(Nc1ccc(C(=O)N2CCN(c3ccccc3)CC2)cc1)c1nsc2ccccc12`, the survival is -1% (active).
As for `Cc1n[nH]c(=S)n1CC(=O)n1c2c(c3ccccc31)CCCC2`, the survival is 91%.
Consider `Cc1cccc(C(c2sc3nc(-c4ccco4)nn3c2O)N2CCN(Cc3ccccc3)CC2)c1` (stereo not given), for which the survival is 94%.
With `CC(C)COc1ccc(C(=O)N2CCN(CCc3ccccn3)CC2)cc1`, the survival is 63%.
For the compound `CC(C)CCOc1ccc(Cn2c(=O)sc3ccccc32)cc1`, the survival is 0% (active).
For the compound `CCOc1ccc(NC(=O)CSc2cn(CCNC(=O)c3ccccc3F)c3ccccc23)cc1`, the survival was 71%.
